Assay results from PubChem BioAssay.
The source made the active and inactive calls.

Key:
[1] = binders of probe aFSTL3 on microarray, primary screen, stem cell growth factor project, biochemical, small-molecule microarray, fluorescence 635/667 (AID 1064); settings: higher = more signal;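 note: measures binding of the biotinylated anti-FSTL3 antibody to printed compounds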
[2] = binders from COS7 lysate, DM2A8 probe, primary screen, torsin A project, cell lysate, small-molecule microarray, fluorescence 635/667 (AID 1065); settings: higher = more signal, COS7 lysate expressing mutant human TOR1A
[3] = binders of probe aFGF2 on microarray, primary screen, stem cell growth factor project, biochemical, small-molecule microarray, fluorescence 635/667 (AID 1067); settings: higher = more signal;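 note: measures binding of biotinylated aFGF2 protein to printed compounds on slides; z-score merges feature fluorescence and signal-to-noise across triplicate slides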
[4] = binders of probe aFGF10 on microarray, primary screen, stem cell growth factor project, biochemical, small-molecule microarray, fluorescence 635/667 (AID 1071); settings: higher = more signal;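 note: score merges 667 nm spot intensity and signal to noise from triplicate slides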
[5] = target: Neurogenic locus notch homolog protein 2 (Homo sapiens) (UniProt Q04721); test: Notch2 binders on small-molecule microarrays, primary screen, biochemical, small-molecule microarray, 635 nm fluorescence, stem cell growth factors (AID 1073); settings: Notch2 binding, higher = more signal
[6] = target: Pro-neuregulin-1, membrane-bound isoform (Homo sapiens) (UniProt Q02297); test: NRG1 binders on small-molecule microarrays, primary screen, psychiatric disease protein project, biochemical, small-molecule microarray, fluorescence 635/667 (AID 1075); settings: NRG1 binding, 635 nm fluorescence, higher = more signal;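 note: score combines 667 nm spot fluorescence with signal to noise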
[7] = tested on: Neuregulin-1 EGF-like domain; test: binders of neuregulin-1 EGF-like domain, primary screen, biochemical, small-molecule microarray, 635 nm fluorescence (AID 1081); settings: small-molecule microarray binding, higher = more signal;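 note: binding of the protein to compounds printed on small-molecule microarray slides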
[8] = FRG1 promoter luciferase signal modulators, primary screen, FRG1 inhibition for FSHD, cell-based, C2C12 myotubes, firefly/Renilla luciferase, luminescence (AID 1084); settings: higher = more signal, called active from +8 up or from −8 down
[9] = binders of probe aFST on microarray, primary screen, stem cell growth factor project, biochemical, small-molecule microarray, fluorescence 635/667 (AID 1086); settings: higher = more signal;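 note: score merges 667 nm fluorescence with signal-to-noise of each printed compound spot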
[10] = binders of probe aHhip on microarray, primary screen, stem cell growth factor project, biochemical, small-molecule microarray, fluorescence 635/667 (AID 1087); settings: higher = more signal;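 note: score merges spot fluorescence at 667nm with spot signal to noise ratio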

Pro-neuregulin-1, membrane-bound isoform (Homo sapiens), sequence (Q02297 whole entry, looked up, the tested form may be a part, canonical isoform): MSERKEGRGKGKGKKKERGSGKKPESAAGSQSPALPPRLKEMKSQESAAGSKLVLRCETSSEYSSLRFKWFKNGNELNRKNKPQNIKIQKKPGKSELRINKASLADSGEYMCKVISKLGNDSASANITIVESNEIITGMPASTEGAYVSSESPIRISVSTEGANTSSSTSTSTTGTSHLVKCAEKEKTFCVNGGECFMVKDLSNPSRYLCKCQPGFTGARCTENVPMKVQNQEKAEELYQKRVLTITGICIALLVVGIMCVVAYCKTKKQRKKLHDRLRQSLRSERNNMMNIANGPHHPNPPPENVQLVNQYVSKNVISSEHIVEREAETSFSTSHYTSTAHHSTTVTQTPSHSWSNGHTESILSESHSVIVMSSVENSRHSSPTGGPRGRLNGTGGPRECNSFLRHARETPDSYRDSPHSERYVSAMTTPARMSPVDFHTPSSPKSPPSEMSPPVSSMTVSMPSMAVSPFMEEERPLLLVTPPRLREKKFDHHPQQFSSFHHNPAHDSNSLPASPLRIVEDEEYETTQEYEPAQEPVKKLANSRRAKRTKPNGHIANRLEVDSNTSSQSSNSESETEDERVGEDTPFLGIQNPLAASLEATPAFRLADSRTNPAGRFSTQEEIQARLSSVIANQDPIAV
Neurogenic locus notch homolog protein 2 (Homo sapiens), sequence (Q04721 whole entry, looked up, canonical isoform): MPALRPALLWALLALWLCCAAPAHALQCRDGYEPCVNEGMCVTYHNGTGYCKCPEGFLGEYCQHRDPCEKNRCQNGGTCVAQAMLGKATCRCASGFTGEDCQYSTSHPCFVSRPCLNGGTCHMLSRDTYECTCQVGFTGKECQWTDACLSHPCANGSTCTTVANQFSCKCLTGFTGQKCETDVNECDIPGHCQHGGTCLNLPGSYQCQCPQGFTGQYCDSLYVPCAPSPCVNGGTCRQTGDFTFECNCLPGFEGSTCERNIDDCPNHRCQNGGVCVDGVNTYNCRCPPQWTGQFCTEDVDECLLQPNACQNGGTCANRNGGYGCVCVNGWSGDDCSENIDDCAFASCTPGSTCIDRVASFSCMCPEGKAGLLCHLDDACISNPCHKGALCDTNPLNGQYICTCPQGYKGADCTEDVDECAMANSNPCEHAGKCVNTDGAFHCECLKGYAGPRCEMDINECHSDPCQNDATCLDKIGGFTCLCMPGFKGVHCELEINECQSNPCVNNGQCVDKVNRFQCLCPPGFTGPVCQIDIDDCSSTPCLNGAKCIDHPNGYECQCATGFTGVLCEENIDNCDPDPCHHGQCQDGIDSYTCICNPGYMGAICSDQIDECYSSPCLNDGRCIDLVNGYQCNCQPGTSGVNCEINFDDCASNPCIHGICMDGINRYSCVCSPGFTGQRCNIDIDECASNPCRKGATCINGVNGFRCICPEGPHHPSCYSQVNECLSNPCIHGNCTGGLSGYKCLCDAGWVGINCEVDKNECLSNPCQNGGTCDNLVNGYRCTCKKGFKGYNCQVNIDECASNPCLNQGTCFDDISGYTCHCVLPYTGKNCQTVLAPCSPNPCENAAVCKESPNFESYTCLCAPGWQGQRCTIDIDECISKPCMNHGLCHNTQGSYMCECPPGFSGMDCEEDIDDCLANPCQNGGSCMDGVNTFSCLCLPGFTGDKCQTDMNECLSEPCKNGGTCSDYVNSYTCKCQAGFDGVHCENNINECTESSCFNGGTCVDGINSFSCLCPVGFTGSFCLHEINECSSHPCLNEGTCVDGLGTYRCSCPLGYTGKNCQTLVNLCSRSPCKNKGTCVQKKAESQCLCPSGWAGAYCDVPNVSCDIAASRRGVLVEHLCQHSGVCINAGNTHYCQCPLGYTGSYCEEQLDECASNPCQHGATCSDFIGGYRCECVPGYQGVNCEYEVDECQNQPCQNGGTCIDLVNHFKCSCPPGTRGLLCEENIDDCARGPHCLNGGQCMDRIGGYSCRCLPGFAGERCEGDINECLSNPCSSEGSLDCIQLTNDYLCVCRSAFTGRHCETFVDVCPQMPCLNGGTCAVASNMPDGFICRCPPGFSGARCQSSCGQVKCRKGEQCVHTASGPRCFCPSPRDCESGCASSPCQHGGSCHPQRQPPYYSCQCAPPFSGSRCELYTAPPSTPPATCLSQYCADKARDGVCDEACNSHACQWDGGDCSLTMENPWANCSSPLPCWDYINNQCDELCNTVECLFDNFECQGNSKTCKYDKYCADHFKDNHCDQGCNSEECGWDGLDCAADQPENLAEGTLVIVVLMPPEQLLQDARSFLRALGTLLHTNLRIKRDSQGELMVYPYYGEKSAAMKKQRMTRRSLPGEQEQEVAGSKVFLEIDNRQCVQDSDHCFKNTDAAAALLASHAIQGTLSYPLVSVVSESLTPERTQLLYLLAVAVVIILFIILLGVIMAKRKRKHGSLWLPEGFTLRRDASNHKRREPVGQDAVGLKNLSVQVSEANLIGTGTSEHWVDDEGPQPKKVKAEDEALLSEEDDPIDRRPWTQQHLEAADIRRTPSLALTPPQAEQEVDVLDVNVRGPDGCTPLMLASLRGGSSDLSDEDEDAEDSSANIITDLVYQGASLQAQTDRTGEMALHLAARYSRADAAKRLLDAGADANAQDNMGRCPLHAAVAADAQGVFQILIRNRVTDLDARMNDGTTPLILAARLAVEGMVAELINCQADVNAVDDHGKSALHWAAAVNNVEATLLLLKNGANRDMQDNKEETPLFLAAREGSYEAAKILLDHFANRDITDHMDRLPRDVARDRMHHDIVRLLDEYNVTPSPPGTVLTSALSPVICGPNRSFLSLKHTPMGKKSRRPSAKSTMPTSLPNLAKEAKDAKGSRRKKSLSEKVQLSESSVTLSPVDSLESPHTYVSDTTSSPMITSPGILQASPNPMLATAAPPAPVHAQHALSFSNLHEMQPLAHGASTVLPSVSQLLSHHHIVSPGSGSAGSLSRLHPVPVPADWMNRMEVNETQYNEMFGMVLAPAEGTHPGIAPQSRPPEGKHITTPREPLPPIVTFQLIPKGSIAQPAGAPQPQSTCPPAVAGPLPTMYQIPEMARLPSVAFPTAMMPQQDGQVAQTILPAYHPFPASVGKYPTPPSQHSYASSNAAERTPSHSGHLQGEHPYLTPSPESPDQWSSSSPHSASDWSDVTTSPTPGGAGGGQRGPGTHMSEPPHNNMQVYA

| SMILES | composite z-score [1] | composite z-score [2] | composite z-score [3] | composite z-score [4] | composite z-score [5] | composite z-score [6] | composite z-score [7] | z-score [8] | composite z-score [9] | composite z-score [10] |
| --- | --- | --- | --- | --- | --- | --- | --- | --- | --- | --- |
| C=CCC(OC(C)=O)[C@@H]1[C@@H](N(Cc2ccc(-c3ccccc3)cc2)C(=O)Cc2ccc(F)cc2)c2cc(OCCCO)ccc2N1C(=O)c1ccc(-c2ccccc2)cc1 (stereo not given in full) | 0.124 | 0.143 | -0.0145 | -0.0694 | -0.305 | -0.23 | -0.937 | -0.432 (inactive) | 0.0621 | -0.0994 |
| CC(C)C(CO)N1C(=O)[C@@H]2[C@H]3C(=O)OCC=C[C@H]3OC23C=CCN(C(C)C)C(=O)[C@@H]13 (stereo not given in full) | -0.25 | -0.615 | -0.187 | -0.271 | -0.142 | 0.814 | -0.677 | -0.724 (inactive) | -0.422 | -0.374 |
| N#Cc1ccc(NN2C(C(O)c3c(F)cccc3Cl)C=CC3C(=O)N(c4ccccc4)C(=O)C32)cc1 (stereo not given) | 0.394 | 0.187 | 0.199 | 0.63 | 1.69 | 1.97 | 0.456 | -1.14 (inactive) | 1.18 | 0.0053 |
| CCCCN1CC=CC23O[C@@H]4/C=C\CCC(C)OC(=O)C4[C@H]2C(=O)N(CCCCCO)[C@@H]3C1=O (stereo not given in full) | 0.141 | -0.421 | -0.132 | -1.16 | -0.784 | 0.768 | 0.178 | 0.464 (inactive) | -0.526 | -0.0994 |
| O=C1c2ccccc2[C@](Cc2ccccc2I)(C(=O)NC2CC2)[C@H](c2ccc(CO)cc2)N1Cc1ccccc1 | 0.16 | -0.211 | -0.0335 | 0.483 | 0.543 | 0.458 | 0.774 | -3.11 (inactive) | -0.364 | -0.0994 |
| COC(=O)[C@@]1(Cc2ccccc2)[C@H]2c3cc(C(=O)N4CCCC4)n(Cc4nc5ccccc5[nH]4)c3C[C@H]2CN1C(=O)c1ccccc1 | 1.19 | 0.74 | -0.0879 | 0.115 | 1.72 | 2.07 | 0.807 | 2.63 (inactive) | 1.65 | 0.507 |
| CC(C)(C)OC(=O)CC[C@@]1(C(N)=O)N=C(c2ccc(OCCCO)cc2)O[C@@H]1c1ccccc1 | 0.0075 | 1.93 | -0.0399 | 0.558 | 1.29 | 1.71 | 1.24 | 0.18 (inactive) | 1.05 | -0.134 |
| C[N+](C)(C)CCCC[C@@H]1NC(=O)[C@@H]2C[C@H](C(=O)NCCCCCN)[C@H](c3cccc(OCCO)c3)N2C1=O | 0.6 | 1.6 | -0.0253 | 0.506 | 1.14 | 2.15 | 1.08 | -0.992 (inactive) | 0.877 | 0.161 |
| COCCOC(=O)N1C(=O)[C@@]2(c3cc(C#CCCO)ccc31)[C@H](c1ccc(OCCO)cc1)N1[C@H](c3ccccc3)[C@H](c3ccccc3)OC(=O)[C@H]1[C@@H]2C(=O)N1CCN(c2ncccn2)CC1 | -0.204 | -0.0161 | -0.0972 | 0.281 | 1.33 | 0.317 | 1.23 | -0.37 (inactive) | 0.658 | 0.0274 |
| COc1cc2c(cc1OC)CN(C(=O)[C@H]1[C@@H]3C(=O)O[C@@H](c4ccccc4)[C@@H](c4ccccc4)N3[C@@H](c3ccc(O)cc3)[C@]13C(=O)Nc1ccc(C#CC4=CCCCC4)cc13)CC2 | -0.0904 | 1.36 | 0.088 | 1.24 | 1.24 | 1.33 | 1.21 | -0.139 (inactive) | 0.827 | 0.421 |
| C=CCOC(=O)[C@@H]1[C@H]2C(=O)O[C@H](c3ccccc3)[C@H](c3ccccc3)N2[C@H](c2ccc(OCCOC(=O)[C@@H]3C[C@@H]4C(=O)N[C@@H](Cc5ccccc5)C(=O)N4[C@@H]3c3ccc(O)cc3)cc2)[C@@]12C(=O)Nc1ccc(I)cc12 | -0.219 | 0.602 | -0.0944 | 0.302 | 0.825 | 0.612 | 1.14 | 1.42 (inactive) | 0.11 | 0.238 |
| [N-]=[N+]=Nc1ccccc1C[C@]1(C(=O)NCC(O)CO)N=C(c2ccc(OCCCO)cc2)O[C@H]1c1ccccc1N=[N+]=[N-] (stereo not given in full) | 0.722 | 0.0264 | 0.056 | 0.33 | 0.379 | 1.45 | 0.753 | -0.516 (inactive) | 0.375 | -0.0994 |
| O=C1O[C@@H](c2ccccc2)[C@@H](c2ccccc2)N2[C@@H](c3ccccc3OCCO)[C@]3(C(=O)Nc4ccc(C#CC5=CCCCC5)cc43)[C@@H](C(=O)Nc3nc4ccccc4s3)[C@H]12 | -0.177 | 0.106 | -0.0267 | 1.09 | 1.11 | 0.792 | 0.94 | 0.197 (inactive) | 0.438 | -0.0346 |
| COC(=O)c1c(CC[C@@H](CO)NC(=O)N[C@H](Cn2cc(Cc3ccccc3)nn2)C(C)C)oc(C(C)=O)c1C(=O)OC | -0.234 | 0.128 | -0.119 | 1.09 | 0.0441 | 0.0567 | 1.06 | 0.82 (inactive) | 0.059 | -0.236 |
| COC(=O)[C@@]1(Cc2ccc(OC)cc2)[C@H]2c3cc(C(=O)N(C)C)n(CCN4CNCC4=O)c3C[C@H]2CN1C(=O)c1ccccc1 | 0.39 | 1.47 | 0.0432 | -0.0075 | 1.27 | 1.51 | 1.3 | 0.124 (inactive) | 0.384 | 0.983 |
| C=CCNC(=O)[C@H]1[C@@H]2C(=O)O[C@@H](c3ccccc3)[C@@H](c3ccccc3)N2[C@@H](c2ccc(OCCO)cc2)[C@]12C(=O)N(C(=O)OCCOC)c1ccccc12 | -0.268 | 0.847 | 0.0732 | 0.591 | 1.45 | 1.53 | 1.38 | -2.56 (inactive) | 0.854 | 0.251 |
| C#CCN(Cc1ccccc1Br)C(/C=C/c1ccccc1)CO (stereo not given) | 0.389 | 0.0837 | -0.148 | 0.0126 | -0.619 | -0.17 | -0.131 | -1.83 (inactive) | -0.481 | -0.236 |
| C=CCNC(=O)[C@H]1[C@@H]2C(=O)O[C@@H](c3ccccc3)[C@@H](c3ccccc3)N2[C@@H](c2ccc(OCCO)cc2)[C@]12C(=O)Nc1ccc(C#CC3=CCCCC3)cc12 | -0.299 | 0.218 | 0.0703 | 0.498 | 1.05 | 0.688 | 1.29 | -0.254 (inactive) | 0.233 | -0.216 |
| COC(=O)[C@@]1(Cc2ccc(OC)cc2)[C@H]2c3cc(C(=O)N4CCCC4)n(Cc4ccccc4)c3C[C@H]2CN1C(=O)c1ccccc1 | 2.67 | 0.0681 | 0.788 | 0.784 | 1.61 | 1.98 | 1.36 | 0.42 (inactive) | 2.34 | 0.671 |
| CC(C)N1C(=O)c2ccccc2[C@](C)(C(=O)NCc2ccccc2)[C@@H]1c1ccc(CO)cc1 | 0.197 | 0.0699 | -0.157 | -0.158 | -0.463 | -1.06 | 0.744 | -1.03 (inactive) | -0.27 | -0.0994 |
| COCCOC(=O)N1C(=O)[C@@]2(c3cc(C#CC4(O)CCCCCC4)ccc31)[C@H](c1ccc(O)cc1)N1[C@H](c3ccccc3)[C@H](c3ccccc3)OC(=O)[C@H]1[C@@H]2C(=O)Nc1nc2ccccc2s1 | 1.87 | 0.186 | -0.045 | 0.769 | 1.15 | 1.15 | 1.02 | 1.41 (inactive) | 2.31 | 0.468 |
| C=C(CCCC)C(=O)CC[C@@H](OC(=O)c1cccnc1)c1ccc(CO)o1 | -0.45 | 0.0802 | -0.008 | 0.601 | 0.88 | 1.05 | 1.07 | -0.434 (inactive) | 0.391 | 0.122 |
| COC(=O)[C@@]1(Cc2ccc(F)cc2)[C@@H]2[C@@H](CC(=O)[C@H]2CC(=O)C(=O)N(C)C)CN1C(=O)c1ccccc1 | 0.367 | -0.178 | 0.287 | 0.855 | 1.76 | 1.3 | 1.18 | -0.439 (inactive) | 2.33 | 0.33 |
| CO[C@H]1O[C@H](CO)[C@@H](OC(=O)Nc2ccc(Br)cc2)[C@H](OC(=O)c2cc3ccccc3[nH]2)[C@H]1OC(=O)c1cc2ccccc2[nH]1 | -0.31 | 1.05 | -0.11 | 0.724 | 0.606 | 0.844 | 1.07 | -0.483 (inactive) | 0.237 | -0.0253 |
| COC(=O)C(CC#Cc1ccc2c(c1)[C@]1(C(=O)N2)[C@H](c2ccc(O)cc2)N2[C@H](c3ccccc3)[C@H](c3ccccc3)OC(=O)[C@H]2[C@@H]1C(=O)Nc1nc2ccccc2s1)C(=O)OC | -0.386 | 0.372 | 0.0402 | 1.08 | 1.23 | 1.44 | 1.24 | -0.532 (inactive) | 0.313 | -0.0672 |
| CC(C)[C@@H](CO)NC(=O)[C@H]1[C@@H](c2ccccc2)N(c2ccccc2)O[C@@H]1C | -0.5 | -0.245 | -0.143 | 0.439 | -0.208 | -0.0453 | 0.396 | -0.579 (inactive) | -0.0238 | -0.0237 |
| COCCCNC(=O)[C@@]1(Cc2ccccc2)N=C(c2ccc(OCCCO)cc2)O[C@H]1c1ccccc1 | 0.743 | 1.2 | 0.298 | 0.155 | 0.82 | 1.38 | 1.33 | -1.4 (inactive) | 1.08 | 1.17 |
| CC(C)(C)OC(=O)CC[C@]1(C(=O)O)N=C(c2ccc(OCCCO)cc2)O[C@H]1c1ccccc1N=[N+]=[N-] | 1.1 | 0.236 | 0.441 | 0.448 | 0.984 | 1.35 | 1.14 | 5.5 (inactive) | 2.04 | 1.24 |
